Columns and labels:
[1] = target: T1, Aspartate--tRNA(Asp/Asn) ligase (Mycobacterium tuberculosis (strain ATCC 25618 / H37Rv)) (UniProt P9WFW3); assay: Assay for Asp RNA synthetase-1 from Mycobacterium tuberculosis; assay type: functional; set-up: scale not given: direction of the effect not stated beside the values; settings: 30 µM; also: in the data most compounds retested in dose-response had high values
T1 sequence (whole entry): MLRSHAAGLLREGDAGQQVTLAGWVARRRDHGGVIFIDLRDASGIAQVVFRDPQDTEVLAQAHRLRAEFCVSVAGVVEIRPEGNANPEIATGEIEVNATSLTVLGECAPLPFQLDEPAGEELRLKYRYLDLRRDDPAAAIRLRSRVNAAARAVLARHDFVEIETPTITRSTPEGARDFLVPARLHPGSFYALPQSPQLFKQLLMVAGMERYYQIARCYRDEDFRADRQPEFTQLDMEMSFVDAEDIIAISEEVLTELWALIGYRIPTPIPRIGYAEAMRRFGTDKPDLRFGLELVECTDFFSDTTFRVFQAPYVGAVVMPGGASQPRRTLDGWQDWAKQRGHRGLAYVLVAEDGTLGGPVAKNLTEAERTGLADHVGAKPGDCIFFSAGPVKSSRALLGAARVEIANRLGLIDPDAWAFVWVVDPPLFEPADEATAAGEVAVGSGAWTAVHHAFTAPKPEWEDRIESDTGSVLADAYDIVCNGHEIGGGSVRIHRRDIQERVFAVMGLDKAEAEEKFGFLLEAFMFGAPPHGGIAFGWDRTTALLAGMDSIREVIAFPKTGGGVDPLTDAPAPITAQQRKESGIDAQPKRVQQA

[2] = target: Shiga toxin 2 (Escherichia coli O157:H7) (UniProt P09385+P09386); assay: E. coli 0.157:H7 Shiga Toxin SOP - stx2 screening assay; assay type: functional; set-up: scale not given: direction of the effect not stated beside the values; settings: 30 µM

| SMILES | Percent Effect [1] | Percent Effect [2] |
| --- | --- | --- |
| Fc1ccc(CN2CCO[C@H]3[C@H](OCC4CC4)CC[C@@H]32)cc1 | -1.08% | 3.83% |
| O=C(c1cccnc1)N1C[C@@H]2CC[C@H](C1)N(Cc1cc(F)ccc1F)C2 | 5.92% | 1.2% |
| CN1CCN(CCCNC(=O)c2cc(Cl)c3c(c2)OCO3)CC1 | -5.91% | -42.5% |
| COc1ccc(-c2nc(CN3CC(n4nc(C)cc4C)C3)no2)cc1 | 5.02% | -49.6% |
| COCc1cn([C@@H]2c3ccccc3C3(CCNCC3)[C@H]2O)nn1 | 3.45% | 8.95% |
| COC(=O)c1ccoc1COC(=O)CCc1ccc(OC)c(OC)c1 | -3.44% | 0.432% |
| COc1cccc(CCC(=O)N2CCCC(n3cc(C)cn3)C2)c1 (stereo not given) | -3.33% | 10.7% |
| O=C(NCCN1CCOCC1)c1n[nH]c(=O)c2ccccc12 | -2% | -29.3% |
| CC(C)c1noc(CCCC(=O)N2CCC(Cc3cccnc3)CC2)n1 | -0.0571% | 0.87% |
| O=C(c1ccccn1)N1C[C@@H]2CC[C@H](C1)N(C(=O)CCc1ccsc1)C2 | 0.446% | -55.7% |
| Cc1cc(C)n(CC(=O)N2CCC(NS(C)(=O)=O)CC2)n1 | -2.75% | 32.8% |
| COc1c(CNCCNC(=O)c2ccco2)c(C)nn1C | -2.68% | 14.7% |
| COc1cccc(OC)c1CN1CCC2(CC(Nc3ccncn3)C2)C1 (stereo not given) | 3.04% | 0.472% |
| CCc1nnc2n1CCN(CC(=O)Nc1cc(C(C)(C)C)nn1C)C2 | 0.589% | 28.9% |
| Cc1ccn(-c2cccc(C(=O)N3CCCC(n4ccnc4C)C3)c2)n1 (stereo not given) | -0.301% | -7.17% |
| CCn1cnnc1CNC(=O)N1CCC(C(=O)NC)CC1 | -8.1% | -16.1% |
| Cc1nnc2n1CCN(Cc1csc(CC(=O)N(C)C)n1)C2 | 2.24% | 5.11% |
| COC(=O)C1CCN(C(=O)c2ccc(NS(C)(=O)=O)c(C)c2)CC1 | -2.94% | -1.7% |
| COc1cccc(CN(C)S(=O)(=O)N2CCOCC2)c1 | -0.479% | 9.56% |
| CC(C)OCCCNC(=O)c1ccc(-c2ccco2)[nH]c1=O | -5.99% | 19% |
| CC(C)CN1CCN(C)C2(CCN(Cc3ccsc3)CC2)C1=O | 1.25% | -3.28% |
| Cc1n[nH]c(C)c1C1CCCN1C(=O)CNC(=O)C(C)(C)C (stereo not given) | 1.09% | -19.5% |
| O=C(Cn1c(=O)nc2n1C(=O)N(c1ccccc1)C2)Nc1ccccc1 | -4% | 16.3% |

| SMILES | Percent Effect [1] | Percent Effect [2] |
| --- | --- | --- |
| COCC1c2nnn(CC3CC3)c2CCN1C(=O)c1cccc(F)c1 (stereo not given) | -5.71% | 7.97% |
| CN(C)CCO[C@@H]1CC[C@H]2[C@H]1OCCN2C(=O)COc1ccccc1 | 1.51% | -12.1% |
| Oc1cc(CCC2CCCCN2)cc(-c2ccncc2)c1 (stereo not given) | 2.44% | -42.2% |
| CC(C)n1ccnc1C1CCN(Cc2ccc(Cl)c(F)c2)CC1 | 9.45% | -39.8% |
| Cc1nc(C)n(CC2CCCCN2CCCS(=O)(=O)N(C)C)n1 (stereo not given) | 1.48% | -34.2% |
| O=C(c1ccncn1)N1CCO[C@H]2[C@@H](OCc3cccnc3)CC[C@@H]21 | 5.42% | -37.5% |
| CCCNC(=O)CNc1ccc(C(=O)N2CCCCC2C)cc1C (stereo not given) | 3.79% | 10.6% |
| CCc1c(C(=O)N2CCCN(C(C)=O)CC2)cnn1C(C)(C)C | 0.899% | 3.41% |
| Cc1cccc(CN2C(=O)CCC23CCN(Cc2cccn2C)CC3)n1 | 0.796% | 0.0983% |
| O=C(CN1CCc2c(ncn2C2CC2)C1)NC1CC1 | -0.0146% | 5.91% |
| CN(C)C(=O)N1CCOCC2(CCN(c3ncccn3)C2)C1 (stereo not given) | 0.466% | 10% |
| CC(C)[C@H](NC(=O)NC1CCS(=O)(=O)C1)C(=O)Nc1cccnc1 (stereo not given in full) | -0.929% | -52.8% |
| CC(C)Cc1noc(CN2CCC(NC(=O)c3cccs3)CC2)n1 | 1.37% | -32.8% |
| CC(CNC(=O)Nc1cn[nH]c1)N1CCc2ccccc2C1 (stereo not given) | -0.721% | 21.5% |
| COc1ccccc1C(=O)N1Cc2cc(C)ccc2OCC1CN(C)C (stereo not given) | 1.89% | -7.43% |
| COC[C@H]1CCC[C@]12CN(CCc1ccccc1)CCO2 | -1.02% | -22% |
| CN(C)CCN1CCCC12CCN(C(=O)c1cnccn1)CC2 | 1.96% | 0.984% |
| O=C([C@H]1C[C@H]2OCC[C@H]2N(C(=O)C2CCOCC2)C1)N1CCCCO1 | 0.757% | -26.6% |
| c1ccc2oc(CCCN3CCCC3Cn3cncn3)nc2c1 (stereo not given) | -1.22% | 7.93% |
| CCc1ccc(S(=O)(=O)Nc2cn(C)cc(Br)c2=O)cc1 | -3.18% | -8.3% |
| CC(C)C(=O)N1CCN(C(=O)CCc2nnc(-c3ccccc3)o2)CC1 | 1.17% | -3.74% |
| CC(=O)N1CCCC1c1cc(N2CCN(C3CCCC3)CC2)cc(C)n1 (stereo not given) | -4.16% | 5% |
